Compound activity (PubChem)
Shown are actives, neighbours in structure and some others; about 2.3% of the full set was active somewhere.
IL2 activator – IL-2 activation; 360,000 tested, 0.065% active; AID 652025; activation, % (series mostly up to about 46 µM); IL-2 activation reporter assay, cell-based qHTS; stimulated with anti-CD3/CD4/CD28 beads; in transgenic mouse T cells; in the data active = activation above about 50%; inconclusive = mostly about 30% to 49%; also: 0% is about no effect
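Screening format: compound pinned onto unstimulated transgenic mouse T cells, 60 min incubation, then anti-CD3/anti-CD4/anti-CD28 bead stimulation for 18 hours at 37 degrees C, followed by EGFP and DsRed detection.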
A549 tox-1 – A549 cytotoxicity, counter-screen for Nrf2 inhibitors; A549 ARE-Fluc cells, CellTiter-Fluor viability, 18-24 h; AID 504648; 390,000 tested, 0.16% active; Potency, µM (doses to about 46 µM), for the others: at the highest dose activity change, negative = cytotoxicity, most hits filed as inhibitors; also: potency is read from the fitted curve at half-maximal effect; % is scaled to controls: 0 for no effect and ±100 for the full control effect
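A549 ARE_Fluc cells in 5% FBS OPTI-MEM were exposed to compounds in concentration-response for 18-24 h at 37 deg C. Viability was read by CellTiter-Fluor fluorescence (Ex 405/Em 525) after 30 min, before the luciferase read.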
Nrf2 activator – activators of Nrf2 (ARE) signaling. AID 624171. 410,000 tested, 0.31% active. AREc32 ARE-luciferase reporter (MCF7-derived line), luminescence, 24 h. Potency, µM (top dose mostly 46.1 µM), for the others: at the top dose activation, hits mostly activators; also: potency is read from the fitted curve at half-maximal effect; % of control where 0% means no effect; nearly all actives have a fitted effect of over 65% in size
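Quantitative high-throughput format: AREc32 reporter cells, 1000 per well, received compound by pin transfer and were incubated 24 hr at 37 deg C, 5% CO2, before Steady-Glo luminescence detection.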
Nrf2 block – blocks Nrf2 signaling; A549 ARE-Fluc reporter, luciferase luminescence, 18-24 h; Potency, µM (titrated, usually from 46 µM), for the others: at the top dose activity change, negative = inhibition, usual class: inhibitors; 360,000 tested, 2.1% active; also: potency is read from the fitted curve at half-maximal effect; % is scaled to controls: 0 for no effect and ±100 for the full control effect; nearly all actives have a fitted effect of over 60% in size
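Two sequential reads on A549 ARE_Fluc cells exposed to compound for 18-24 h: a CellTiter-Fluor fluorescence read for viability, then a luciferase luminescence read for Nrf2/ARE activity.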
FLuc counter 3 – counter-screen for Nrf2 inhibitors: firefly luciferase enzyme inhibition | purified firefly luciferase, luminescence inhibition | shares compounds with Nrf2 block | Potency, µM (titrated, usually from 57.5 µM), inactives show at the highest dose activity change, negative = inhibition, most hits filed as inhibitors | 1,400 tested, 4% active | AID 720522; also: potency is read from the fitted curve at half-maximal effect; % is scaled to controls: 0 for no effect and ±100 for the full control effect; nearly all actives have a fitted effect of over 65% in size
Target sequence (P08659 whole entry, looked up): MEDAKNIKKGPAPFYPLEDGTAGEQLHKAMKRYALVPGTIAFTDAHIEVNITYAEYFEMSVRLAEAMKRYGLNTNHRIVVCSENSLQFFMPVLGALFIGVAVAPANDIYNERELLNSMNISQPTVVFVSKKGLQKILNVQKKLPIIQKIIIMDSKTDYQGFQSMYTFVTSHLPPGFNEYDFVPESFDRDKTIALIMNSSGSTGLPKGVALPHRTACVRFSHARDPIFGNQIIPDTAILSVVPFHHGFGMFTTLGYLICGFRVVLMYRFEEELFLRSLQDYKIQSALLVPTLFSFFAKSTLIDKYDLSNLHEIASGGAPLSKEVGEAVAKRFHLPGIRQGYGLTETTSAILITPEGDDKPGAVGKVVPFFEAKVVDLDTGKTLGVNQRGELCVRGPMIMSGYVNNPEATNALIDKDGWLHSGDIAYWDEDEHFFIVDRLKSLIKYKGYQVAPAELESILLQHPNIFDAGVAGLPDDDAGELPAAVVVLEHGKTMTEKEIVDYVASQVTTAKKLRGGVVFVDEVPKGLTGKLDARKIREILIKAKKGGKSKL
A549 tox-2 – toxic to A549 ARE-Fluc cells in Nrf2 counterscreen. 1,400 tested, 2% active. Potency, µM (doses to about 46.1 µM), inactives show at the highest dose activity change, negative = cytotoxicity, hits mostly inhibitors. A549 ARE-Fluc cells, cytotoxicity counterscreen. shares compounds with Nrf2 block;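 also: potency is read from the fitted curve at half-maximal effect; cells exposed to compounds for 18 to 24 hours; % is scaled to controls: 0 for no effect and ±100 for the full control effect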
ARE-Fluc inh – Nrf2 inhibition confirmed, A549 ARE-luciferase. shares compounds with Nrf2 block. A549 ARE-firefly luciferase reporter, luminescence. Potency, µM (series often up to 46.1 µM), inactives show at the top dose activity change, negative = inhibition, hits mostly inhibitors. 1,400 tested, 74% active; also: potency is read from the fitted curve at half-maximal effect; % is scaled to controls: 0 for no effect and ±100 for the full control effect; nearly all actives have a fitted effect of over 65% in size
Active calls of the source: *; ? = inconclusive; · = not tested or not shown; [ ] = dose if it differs, or a comment. Unless noted, calls follow the shape of the dose curve; as a rule, active = well fitted curve in the direction sought with a large enough effect; inconclusive = small, poorly fitted or top-dose-only effect, or another doubt; inactive = no such curve, though single readings can be large; an effect the other way counts as inactive or inconclusive.

SMILES	IL2 activator	A549 tox-1	Nrf2 activator	Nrf2 block	FLuc counter 3	A549 tox-2	ARE-Fluc inh
Cc1ccc(-c2cc(C(=O)N3CCN(S(=O)(=O)c4ccc(Br)s4)CC3)[nH]n2)cc1C	·	4%	1%	-9%	·	·	·
COc1cc(SC)ccc1C(=O)Nc1cccc(C)n1	1	4%	1%	?	·	·	·
CCOc1ccc(Oc2ccccc2NC(=O)CSCC(=O)Nc2cc(C)on2)cc1	1	-19%	2%	9.2µM*	-2%	-7%	7.3µM*
Cc1cc(/C=C2/SC(=S)N(c3ccc([N+](=O)[O-])cc3)C2=O)c(C)n1-c1cccnc1	1	?	3%	6.5µM*	-18%	-23%	·
Cc1ccc(NS(=O)(=O)c2ccc3c(ccn3C)c2)cc1C	·	5%	·	?	·	·	·
FC(F)(F)c1ccncc1-c1nnnn1-c1ccc(Cl)cc1	-8	0%	-1%	-4%	·	·	·
CC(=O)N1c2ccc(S(=O)(=O)N3CCC(C(=O)N4CCN(c5ccc(Cl)cc5)CC4)CC3)cc2CC1C (stereo not given)	4	-10%	0%	5.2µM*	1%	-10%	·
CCN(CC)c1ccc(C(=O)N2CCc3c([nH]c4ccccc34)C2c2ccc(F)cc2)cc1 (stereo not given)	·	5%	0%	·	·	·	·
CC12CCC(=O)C=C1CCC1C3CC(O)C(O)(C(=O)CO)C3(C)CC(O)C12F (stereo not given)	0	-1%	2%	0.1µM*	4%	-9%	0.052µM*
O=c1[nH]c(=O)n(Cc2ccco2)c2c1C(C(F)(F)F)(C(F)(F)F)N=C(c1ccc(F)cc1)N2	-4	-29%	0%	4.1µM*	3%	-23%	2.9µM*
O=S(=O)(NCc1cn2ccsc2n1)c1ccc(Oc2ccccc2)cc1	2	?	0%	7.3µM*	-1%	-6%	7.3µM*
COC(=O)c1ccccc1-c1c2ccc(=N)cc-2oc2cc(N)ccc12	3	-11%	-1%	1.2µM*	3%	-6%	8.2µM*
CCN(Cc1nc2ccccc2c(=O)[nH]1)C(=O)c1cccc(NC(=O)c2cccs2)c1	-1	0%	8%	-11%	·	·	·
CCc1sc(Nc2cccc(Cl)c2C)nc1-c1cc2cccc(OC)c2oc1=O	·	-13%	1%	·	·	·	·
CN(C)CCNC(=O)c1cc2c(s1)-c1ccc(Cl)cc1SC2	-1	4%	-3%	5.8µM*	-1%	?	0.013µM*
O=C(/C=C/c1ccc(Cl)cc1)NC(=S)Nc1ccc(NC(=O)c2ccco2)cc1	-2	-15%	4%	0.82µM*	0%	-24%	0.82µM*
C[n+]1ccccc1COc1ccc(C(C)(C)C)cc1	-4	?	0%	2.3µM*	-9%	-11%	5.2µM*
COc1ccc(N2CCN(CC(O)COc3ccc(C(C)C)c(C)c3)CC2)cc1 (stereo not given)	·	-11%	1%	-25%	·	·	·
O=C(c1ccc(Cl)c([N+](=O)[O-])c1)N1CCN(c2ccccn2)CC1	-1	-2%	3%	-7%	·	·	·
O=C(N/N=C/C(Cl)=C/c1ccccc1)c1ccccc1F	2	2%	?	?	·	·	·
CCC(=O)c1ccc(OCc2ccc(C(=O)c3ccccc3)cc2)cc1	-4	?	0%	7.3µM*	-2%	-2%	8.2µM*
Cn1cc(/C=C/c2cc[n+](C)cc2)c2cc(F)ccc21	206*	?	8%	1.6µM*	1%	-26%	1.6µM*
COc1ccccc1CCNC(=O)C(=O)NCC(c1cccs1)S(=O)(=O)c1ccc(F)cc1 (stereo not given)	·	-1%	1%	·	·	·	·
COc1ccc(C2=NCC(CSc3nnc(-c4ccc5c(c4)OCO5)o3)S2)cc1 (stereo not given)	0	?	1%	?	·	·	·
NC(=O)COC(=O)CCCSc1nc2ccccc2s1	-1	8%	-2%	?	·	·	·
SMILES	IL2 activator	A549 tox-1	Nrf2 activator	Nrf2 block	FLuc counter 3	A549 tox-2	ARE-Fluc inh
O=C(Cn1cnc2c(nc3n2CCCCC3)c1=O)Nc1ccc(F)c(Cl)c1	·	8%	1%	?	·	·	·
CCOC(=O)C1CCCN(C(=O)c2cc3c(Cl)nc4ccccc4c3s2)C1 (stereo not given)	·	0%	-3%	5.8µM*	-1%	0%	8.2µM*
CCOCCCNC(=O)c1ccc(-n2c(-c3ccccc3)cc3c2CCC(C)C3)cc1 (stereo not given)	·	-3%	?	?	·	·	·
Cn1c2c(c(=O)[nH]c1=O)C(c1cccc(O)c1)C1=C(N2)c2ccccc2C1=O (stereo not given)	-4	-25%	0%[9.22 µM]	8.2µM*	-25%	?	4.6µM*
COc1ccc(S(=O)(=O)Nc2ccc(Cc3ccncc3)cc2)cc1OC	-3	-17%	3%	6.5µM*	2%	4%	?
CCCS(=O)(=O)N1CC(=O)N(c2ccc(Cl)cc2C)C(C)(C(=O)NC2CCCC2)C1 (stereo not given)	·	14%	2%	?	·	·	·
CC1(c2ccc3ccccc3c2)NC(=O)N(CC(=O)N2CCN(Cc3ccc(C#N)cc3)CC2)C1=O (stereo not given)	-4	-14%	2%	0.41µM*	0%	2%	0.82µM*
CCc1nc(N)nc(N)c1-c1ccc(N(C)Cc2ccccc2)c([N+](=O)[O-])c1	-7	-13%	0%	1.3µM*	-2%	-15%	1.2µM*
CCc1ccccc1NC(=O)c1ccc(F)c(S(=O)(=O)N2CCN(c3ccccc3OC)CC2)c1	·	1%	0%	·	·	·	·
Cc1ccc(-c2cn3c(n2)sc2cc(C(=O)NC4CCCCCC4)ccc23)c(C)c1	·	-6%	0%	?	·	·	·
CCOC(=O)N1CCC(Nc2cc(C)nc3c(-c4ccccc4OC)c(C)nn23)CC1	-2	24%	3%	9.2µM*	-1%	-25%	12µM*
COc1ccccc1C1=Nn2c(nnc2C2CCCCC2)SC1	2	-5%	0%	-6%	·	·	·
CCN(CC)S(=O)(=O)c1cc(NC(=O)Cc2ccc(S(=O)(=O)N3CCOCC3)s2)ccc1Cl	-1	?	0%	1.3µM*	-12%	-24%	6.5µM*
Cc1ccnc(NC(=O)c2ccc(Cl)c(S(=O)(=O)N3CCCCC3)c2)c1	0	-15%	0%	?	·	·	·
CCN(CC)S(=O)(=O)c1cc(NC(=O)CNc2cccc(S(=O)(=O)N3CCCC3)c2)ccc1C	-1	-19%	3%	5.2µM*	0%	-22%	8.2µM*
CCN(CC)S(=O)(=O)c1cccc(NC(=O)CNc2cccc(S(=O)(=O)N3CCOCC3)c2)c1	0	?	2%	1.3µM*	2%	-17%	2.1µM*
COc1ccc(-c2nc3sc(CCNC(=O)C(=O)Nc4ccccc4C#N)c(C)n3n2)cc1	·	-2%	0%	·	·	·	·
COc1cc([N+](=O)[O-])cc(/C=N/NC(=O)c2ccc(NC(=O)c3ccc(C)cc3)cc2)c1O	-1	?	0%	4.6µM*	-16%	?	6.5µM*
